Records with an inconclusive call do not appear. Calls of active or inactive are those of the source. Unless noted, the call rests on the fitted dose curve; in most records, active means well fitted curve in the direction sought with a large enough effect in the repeat runs; inconclusive means weak or mixed curves; inactive means no such curve, though single readings can be large; an effect the other way counts as inactive or inconclusive.
Experiments:
[1] = qHTS RealTime-Glo MT Cell Viability Assay in HEK293 cells - 0 hour (AID 1224880); further: top concentration of the series differs between compounds; nearly all actives have a fitted effect of over 45% in size
Method in brief: (§1)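 HEK293 + NanoLuc + prosubstrate, 600 cells/well; 5 h, 37 C/5% CO2; compound 23 nL in DMSO by pintool; 37 C; luminescence read at 0, 8, 16, 24, 32 and 40 h time points.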

[2] = A CellTox Green Cytotoxicity Assay to monitor cytotoxicity in HEK293 cells - 32 hour (AID 1224881); further: nearly all actives have a fitted effect of over 40% in size
Method in brief: (§2)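 Tox21 screen in HEK293: membrane-impermeant cyanine dye fluoresces on binding dead-cell DNA; compound pinned 5 h post-seeding, plates held at 37 C, signal read repeatedly through 40 h.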

[3] = A CellTox Green Cytotoxicity Assay to monitor cytotoxicity in HepG2 cells - 0 hour (AID 1224882); further: nearly all actives have a fitted effect of over 35% in size
Method in brief: (§3)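 Measurements at 0, 8, 16, 24, 32 and 40 h of treatment captured CellTox Green fluorescence in HepG2 cells that had been co-plated with reagent and preincubated 5 h at 37 C/5% CO2.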

[4] = A CellTox Green Cytotoxicity Assay to monitor cytotoxicity in HepG2 cells - 32 hour (AID 1224883); further: nearly all actives have a fitted effect of over 50% in size
Method in brief: as §3

[5] = A CellTox Green Cytotoxicity Assay to monitor cytotoxicity in HEK293 cells - 8 hour (AID 1224884); further: nearly all actives have a fitted effect of over 35% in size
Method in brief: as §2

[6] = qHTS RealTime-Glo MT Cell Viability Assay in HepG2 cells - 16 hour (AID 1224885); further: nearly all actives have a fitted effect of over 50% in size
Method in brief: (§4)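 Real-time, nonlytic viability: 600 HepG2 cells/well mixed with NanoLuc enzyme plus prosubstrate; 5 h settle, compound (DMSO) added by pintool; luminescence monitored over 40 h at 37 C.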

[7] = qHTS RealTime-Glo MT Cell Viability Assay in HEK293 cells - 24 hour (AID 1224886); further: top concentration of the series differs between compounds; nearly all actives have a fitted effect of over 50% in size
Method in brief: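 Cells + reagent dispensed (600 cells/well, HEK293) → 5 h at 37 C/5% CO2 → 23 nL compound in DMSO pinned → 40 h at 37 C → luminescence read at 0, 8, 16, 24, 32, 40 h.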

[8] = qHTS RealTime-Glo MT Cell Viability Assay in HEK293 cells - 8 hour (AID 1224887); further: top concentration of the series differs between compounds; nearly all actives have a fitted effect of over 50% in size
Method in brief: as §1

[9] = A CellTox Green Cytotoxicity Assay to monitor cytotoxicity in HEK293 cells - 16 hour (AID 1224888); further: nearly all actives have a fitted effect of over 35% in size
Method in brief: as §2

[10] = qHTS RealTime-Glo MT Cell Viability Assay in HepG2 cells - 0 hour (AID 1224889); further: nearly all actives have a fitted effect of over 50% in size
Method in brief: as §4

[11] = A CellTox Green Cytotoxicity Assay to monitor cytotoxicity in HepG2 cells - 8 hour (AID 1224890); further: nearly all actives have a fitted effect of over 45% in size
Method in brief: as §3

[12] = qHTS assay to identify small molecule antagonists of the estrogen receptor alpha (ER-alpha) signaling pathway using the BG1 cell line in the presence of 0.1 nM 17-beta-estradiol - cell viability counter screen (AID 1259241); further: nearly all actives have a fitted effect of over 40% in size
Method in brief: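 VM7Luc4E2 cells (endogenous ER-alpha, 4×ERE-luciferase), hormone-starved 5 days in charcoal-stripped FBS, were treated with compounds plus 0.1 nM 17beta-estradiol for 22 hr at 37C; viability read in same wells as CellTiter-Fluor live-cell protease fluorescence.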

[13] = qHTS assay to identify small molecule antagonists of the androgen receptor (AR) signaling pathway using the MDA cell line in the presence of 0.5 nM R1881 - cell viability counter screen (AID 1259242); further: nearly all actives have a fitted effect of over 45% in size
Method in brief: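 Concentration-response screen of compounds for toxicity in MDA-kb2 reporter cells: 16 hr at 37C with 0.5 nM R1881, endpoint live-cell protease fluorescence measured in the reporter wells.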

[14] = target: Estrogen receptor (Homo sapiens) (UniProt P03372); experiment: qHTS assay to identify small molecule antagonists of the estrogen receptor alpha (ER-alpha) signaling pathway using the BG1 cell line in the presence of 0.1 nM 17-beta-estradiol (AID 1259244); further: nearly all actives have a fitted effect of over 50% in size
Method in brief: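 Compounds were tested against 0.1 nM (final) 17beta-estradiol in VM7Luc4E2 cells, which express full-length ER-alpha and an ERE-luciferase reporter; luminescence was recorded following 22 h exposure.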

[15] = qHTS assay to identify small molecule HDAC inhibitors (AID 1259364);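 further: wild-type HCT-116 cells with endogenous class I/II HDAC activity; top concentration of the series differs between compounds; nearly all actives have a fitted effect of over 45% in size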
Method in brief: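 Screening used wild-type human colon HCT-116 cells incubated overnight, dosed with compounds for 2 hours, and assayed with a homogeneous luminogenic HDAC I/II reagent for 30 minutes at room temperature.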

[16] = qHTS assay to identify small molecule HDAC inhibitors - cell viability counter screen (AID 1259365)
Method in brief: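 Wild-type HCT-116 cells were seeded at 1,500 per well, incubated overnight at 37 C, then exposed to compounds in DMSO for 2hr. Viability was read by CellTiter-Glo luminescence after 30min at room temperature.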

[17] = qHTS assay to identify small molecule agonists of the sonic hedgehog signaling (Shh) pathway - cell viability counter screen (AID 1259366); further: nearly all actives have a fitted effect of over 50% in size
Method in brief: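 NIH/3T3-derived 3T3 Gli1-Luc cells (stable Gli1-responsive firefly luciferase reporter) were seeded, rested 4 hr at 37 C/5% CO2, then exposed to compounds in DMSO for 24 hr; viability was read by CellTiter-Fluor fluorescence in the same wells.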

[18] = qHTS assay to identify small molecule antagonists of the sonic hedgehog signaling (Shh) pathway - cell viability counter screen (AID 1259367); further: nearly all actives have a fitted effect of over 55% in size
Method in brief: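 Conditioned medium drove Shh signaling in 3T3 Gli1-Luc cells exposed to compounds at 37C and 5% CO2. Viability was determined from CellTiter-Fluor fluorescence, with reagent incubated 1 hr after 23 hr of treatment.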

[19] = target: Androgen receptor (Homo sapiens) (UniProt P10275); experiment: qHTS assay to identify small molecule antagonists of the androgen receptor (AR) signaling pathway using the MDA cell line in the presence of 0.5 nM R1881 (AID 1259243); further: nearly all actives have a fitted effect of over 50% in size
Method in brief: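 With R1881 held at 0.5 nM (final), compound effects on MMTV-luciferase expression in MDA-kb2 cells were scored by luminescence after a 16 hr, 37C incubation.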

[20] = qHTS assay to identify small molecule phospholipidosis (PLD) inducers (AID 1259344; active means well fitted curve in the direction sought with a large enough effect; an effect the other way counts as inactive or inconclusive)
Method in brief: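 After 4 h attachment on collagen I, HepG2 cells were dosed with compound alongside LipidTOX Red, kept 24 h at 37 C, fixed, and imaged for lamellar phospholipid pits.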

Measured: Potency

Estrogen receptor (Homo sapiens), sequence (P03372 whole entry, looked up): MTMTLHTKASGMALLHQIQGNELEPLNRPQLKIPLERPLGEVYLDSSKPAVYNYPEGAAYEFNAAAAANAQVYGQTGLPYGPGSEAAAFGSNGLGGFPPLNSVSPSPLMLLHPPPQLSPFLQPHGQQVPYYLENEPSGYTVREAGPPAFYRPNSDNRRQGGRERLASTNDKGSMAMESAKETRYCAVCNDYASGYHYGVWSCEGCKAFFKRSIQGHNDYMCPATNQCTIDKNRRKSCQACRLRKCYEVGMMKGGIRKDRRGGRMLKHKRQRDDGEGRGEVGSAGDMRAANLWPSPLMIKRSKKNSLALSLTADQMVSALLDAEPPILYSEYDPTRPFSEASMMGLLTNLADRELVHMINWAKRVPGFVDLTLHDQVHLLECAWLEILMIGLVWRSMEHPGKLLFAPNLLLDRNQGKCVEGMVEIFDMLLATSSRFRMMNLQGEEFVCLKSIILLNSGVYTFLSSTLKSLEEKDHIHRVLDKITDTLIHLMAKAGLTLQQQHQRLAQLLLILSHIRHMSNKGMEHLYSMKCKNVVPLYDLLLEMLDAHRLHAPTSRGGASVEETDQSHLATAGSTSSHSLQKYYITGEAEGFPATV
Androgen receptor (Homo sapiens), sequence (P10275 whole entry, looked up): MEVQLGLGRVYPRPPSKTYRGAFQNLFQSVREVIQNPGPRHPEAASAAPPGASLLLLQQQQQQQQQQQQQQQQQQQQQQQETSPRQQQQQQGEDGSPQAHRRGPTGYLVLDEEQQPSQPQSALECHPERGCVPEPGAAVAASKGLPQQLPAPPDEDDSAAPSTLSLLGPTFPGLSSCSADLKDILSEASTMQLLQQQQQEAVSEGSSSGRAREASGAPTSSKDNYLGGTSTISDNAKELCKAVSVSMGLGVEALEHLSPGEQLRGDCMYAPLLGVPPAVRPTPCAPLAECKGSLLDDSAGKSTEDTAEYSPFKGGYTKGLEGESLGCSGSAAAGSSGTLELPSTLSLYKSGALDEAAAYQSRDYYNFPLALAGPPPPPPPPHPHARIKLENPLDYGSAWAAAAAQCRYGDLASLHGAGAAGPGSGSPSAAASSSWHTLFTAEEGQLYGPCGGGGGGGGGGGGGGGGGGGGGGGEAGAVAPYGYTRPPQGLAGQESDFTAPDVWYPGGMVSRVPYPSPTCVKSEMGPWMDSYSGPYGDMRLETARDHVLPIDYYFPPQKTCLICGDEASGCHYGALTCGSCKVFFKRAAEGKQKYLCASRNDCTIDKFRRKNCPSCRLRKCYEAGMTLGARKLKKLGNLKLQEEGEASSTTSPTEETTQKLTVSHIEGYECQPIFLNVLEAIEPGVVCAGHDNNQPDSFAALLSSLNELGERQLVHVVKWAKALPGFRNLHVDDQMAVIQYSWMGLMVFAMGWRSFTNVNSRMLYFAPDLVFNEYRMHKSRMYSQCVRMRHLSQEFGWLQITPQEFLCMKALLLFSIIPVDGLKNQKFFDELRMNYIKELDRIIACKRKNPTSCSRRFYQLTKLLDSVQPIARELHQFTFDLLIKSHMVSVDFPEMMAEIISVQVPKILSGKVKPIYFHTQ

C=C(C)C(=O)OCC(C)(C)COC(=O)C(=C)C
inactive: [1] | [2] | [3] | [4] | [5] | [6] | [7] | [8] | [9] | [10] | [11] | [12] | [13] | [14] | [15] | [16] | [17] | [18]

CC1=CCC(C(C)C)=CC1
inactive: [1] | [2] | [3] | [4] | [5] | [6] | [7] | [8] | [9] | [10] | [11] | [12] | [13] | [14] | [15] | [16] | [17] | [18]

CCCCCCN
inactive: [1] | [2] | [3] | [4] | [5] | [6] | [7] | [8] | [9] | [10] | [11] | [12] | [13] | [14] | [15] | [16] | [17] | [18]

CCCCCCCCC(=O)Cl
inactive: [1] | [2] | [3] | [4] | [5] | [6] | [7] | [8] | [9] | [10] | [11] | [12] | [13] | [14] | [15] | [16] | [17] | [18]

CC(C)N(c1ccccc1)C(C)C
inactive: [1] | [2] | [3] | [4] | [5] | [6] | [7] | [8] | [9] | [10] | [11] | [12] | [13] | [14] | [15] | [16] | [17] | [18]

OC[C@H](Cc1cccc(O)c1)[C@H](CO)Cc1cccc(O)c1
inactive: [1] | [2] | [3] | [4] | [5] | [6] | [7] | [8] | [9] | [10] | [11] | [12] | [13] | [15] | [16] | [17]

Nc1ccc(S(=O)(=O)Nc2ccc(Cl)nn2)cc1
inactive: [1] | [2] | [3] | [4] | [5] | [6] | [7] | [8] | [9] | [10] | [11] | [12] | [19] | [14] | [20] | [15] | [16] | [17] | [18]

CCCCCCCCCCl
inactive: [1] | [2] | [3] | [4] | [5] | [6] | [7] | [8] | [9] | [10] | [11] | [12] | [13] | [15] | [16] | [17] | [18]

CC(=O)/C=C/C1C(C)=CCC(C)C1(C)C (stereo unspecified)
inactive: [1] | [2] | [3] | [4] | [5] | [6] | [7] | [8] | [9] | [10] | [11] | [12] | [14] | [15] | [16] | [17] | [18]

CCCCCOC(=O)CCC
inactive: [1] | [2] | [3] | [4] | [5] | [6] | [7] | [8] | [9] | [10] | [11] | [12] | [13] | [15] | [16] | [17] | [18]

O=C(CCNNC(=O)c1ccncc1)NCc1ccccc1
inactive: [1] | [2] | [3] | [4] | [6] | [7] | [8] | [9] | [10] | [11] | [12] | [13] | [14] | [20] | [15] | [16] | [17]

CN=C(NC#N)Nc1ccc(C2=NNC(=O)CC2C)cc1 (stereo unspecified)
inactive: [1] | [2] | [3] | [4] | [6] | [7] | [8] | [9] | [10] | [11] | [12] | [13] | [20] | [15] | [16] | [17] | [18]

CC(=O)Nc1ccc(S(=O)(=O)Cl)cc1
inactive: [1] | [2] | [3] | [4] | [5] | [6] | [7] | [8] | [9] | [10] | [11] | [12] | [15] | [16] | [17] | [18]

CC(CN)CC(C)(C)CCN (stereo unspecified)
inactive: [1] | [2] | [3] | [4] | [6] | [7] | [8] | [9] | [10] | [11] | [12] | [15] | [16] | [17] | [18]

Reference: PubChem BioAssay (Tox21)
